Results taken from PubChem BioAssay (EPA / NIEHS).
Activity calls are given as the source filed them. The calls were made as follows: active = hit-call score of the fitted dose curve at least 0.9, where 1 is the maximum; inactive = score below 0.9.

Assays:
Conditions in all cases: mRNA level, 48 h; actives raise or lower the signal
[1] = read-out: Peroxisomal acyl-coenzyme A oxidase 1 (ACOX1) gene, ACOX1 (gene 51); assay: LTEA_HepaRG_ACOX1: Life Technologies and Expression Analysis (LTEA) Assay for Peroxisomal acyl-coenzyme A oxidase 1 (ACOX1) gene using HepaRG (AID 2283467)
In short: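 HepaRG, 48 h chemical exposure, 8-pt half-log series from 100 uM top, 0.5% DMSO vehicle, duplicates. Readout: ACOX1 mRNA by Fluidigm qRT-PCR, housekeeping-normalized; bidirectional fit vs DMSO baseline.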

[2] = read-out: Alkaline Phosphatase, Placental (ALPP) gene, ALPP (gene 250); assay: LTEA_HepaRG_ALPP: Life Technologies and Expression Analysis (LTEA) Assay for Alkaline Phosphatase, Placental (ALPP) gene using HepaRG (AID 2283468)
In short: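 HepaRG cells plated 48 h, then exposed in duplicate for 48 h in serum-free induction medium to 8-point half-log series from 100 uM in 0.5% DMSO. ALPP mRNA by TaqMan qRT-PCR, normalized to ACTB/GAPDH/POLR2A; bidirectional fit versus DMSO.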

[3] = read-out: Bcl-2 (BAD) gene, BAD (gene 572); assay: LTEA_HepaRG_BAD: Life Technologies and Expression Analysis (LTEA) Assay for Bcl-2 (BAD) gene using HepaRG (AID 2283469)
In short: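 HepaRG, 48 h exposure, 8-pt half-log curve from 100 uM in 0.5% DMSO, duplicates. Readout: TaqMan qRT-PCR for BAD mRNA, housekeeping-normalised (ACTB/GAPDH/POLR2A); gain or loss fitted against DMSO baseline.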

[4] = read-out: Bcl-2 (BAX) gene, BAX (gene 581); assay: LTEA_HepaRG_BAX: Life Technologies and Expression Analysis (LTEA) Assay for Bcl-2 (BAX) gene using HepaRG (AID 2283470)
In short: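 Gene expression measured by Fluidigm qRT-PCR with three housekeeping genes for normalisation. HepaRG cells, plated 48 h beforehand, treated 48 h at up to 100 uM (8-point, half-log) in 0.5% DMSO. Bidirectional fitting versus DMSO.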

[5] = read-out: adenosine kinase (ADK) gene, ADK (gene 132); assay: LTEA_HepaRG_ADK: Life Technologies and Expression Analysis (LTEA) Assay for adenosine kinase (ADK) gene using HepaRG (AID 2283471)
In short: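 ADK expression quantified by qRT-PCR, normalised to three housekeeping genes, after 48 h exposure of HepaRG cells to eight concentrations (top 100 uM, half-log steps, duplicate, 0.5% DMSO). Up- or down-regulation fitted relative to vehicle.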

[6] = read-out: Alpha-fetoprotein (AFP) gene, AFP (gene 174); assay: LTEA_HepaRG_AFP: Life Technologies and Expression Analysis (LTEA) Assay for Alpha-fetoprotein (AFP) gene using HepaRG (AID 2283472)
In short: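 AFP transcript measured by TaqMan qRT-PCR with three housekeeping genes for normalization, after 48 h chemical treatment of HepaRG cells (top 100 uM, half-log steps, 0.5% DMSO). Gain or loss fitted against vehicle.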

[7] = read-out: Apolipoprotein A-V (APOA5) gene, APOA5 (gene 116519); assay: LTEA_HepaRG_APOA5: Life Technologies and Expression Analysis (LTEA) Assay for Apolipoprotein A-V (APOA5) gene using HepaRG (AID 2283474)
In short: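 Differentiated HepaRG cells in serum-free induction medium, exposed 48 h in duplicate to eight half-log concentrations topping at 100 uM (0.5% DMSO). APOA5 mRNA by Fluidigm TaqMan qRT-PCR, normalized to ACTB, GAPDH and POLR2A; bidirectional fit versus DMSO.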

[8] = read-out: Apoptosis regulator Bcl-2 (Homo sapiens) (UniProt P10415); assay: LTEA_HepaRG_BCL2: Life Technologies and Expression Analysis (LTEA) Assay for Bcl-2 gene using HepaRG (AID 2283475)
In short: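 qRT-PCR of BCL2 transcript, normalized to three housekeeping genes (ACTB, GAPDH, POLR2A), after 48 h chemical exposure of HepaRG cells; concentrations top 100 uM with half-log dilutions, 0.5% DMSO vehicle, duplicates; changes up or down fitted relative to vehicle.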

[9] = read-out: Bcl-2 (BID) gene, BID (gene 637); assay: LTEA_HepaRG_BID: Life Technologies and Expression Analysis (LTEA) Assay for Bcl-2 (BID) gene using HepaRG (AID 2283476)
In short: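 Duplicate 48 h treatments of HepaRG cells in serum-free induction medium spanned 100 uM downward in half-log steps, 0.5% DMSO. Transcript change quantified by qRT-PCR against three housekeeping genes, fitted up or down versus DMSO.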

Caspase-3 (Homo sapiens) = Caspase-3 (Homo sapiens) (UniProt P42574); assay: LTEA_HepaRG_CASP3: Life Technologies and Expression Analysis (LTEA) Assay for cysteine-aspartic acid protease (CASP3) using HepaRG (AID 2283477)
Sequence of Caspase-3 (Homo sapiens) (P42574 whole entry, looked up): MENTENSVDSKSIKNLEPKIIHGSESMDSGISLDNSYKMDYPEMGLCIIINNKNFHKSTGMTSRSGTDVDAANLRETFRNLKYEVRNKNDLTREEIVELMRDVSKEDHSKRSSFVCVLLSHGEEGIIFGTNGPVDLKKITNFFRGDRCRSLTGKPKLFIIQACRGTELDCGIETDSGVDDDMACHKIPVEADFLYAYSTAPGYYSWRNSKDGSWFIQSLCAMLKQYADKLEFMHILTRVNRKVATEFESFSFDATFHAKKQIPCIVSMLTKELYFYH
In short: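 Differentiated HepaRG cells, plated 48 h, were treated in duplicate in serum-free induction medium for 48 h with eight half-log concentrations up to 100 uM in 0.5% DMSO. CASP3 mRNA measured by qRT-PCR, normalized to ACTB, GAPDH, POLR2A.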

[10] = read-out: Cytochrome P450 (CYP24A1), CYP24A1 (gene 1591); assay: LTEA_HepaRG_CYP24A1: Life Technologies and Expression Analysis (LTEA) Assay for Cytochrome P450 (CYP24A1) using HepaRG (AID 2283478)
In short: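 HepaRG cells plated 48 h, then exposed in duplicate in serum-free induction medium for 48 h to 8-point half-log series from 100 uM in 0.5% DMSO. CYP24A1 mRNA by Fluidigm qRT-PCR, normalized to ACTB, GAPDH, POLR2A; bidirectional fit versus DMSO.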

[11] = read-out: Cytochrome P450 (CYP1A2), CYP1A2 (gene 1544); assay: LTEA_HepaRG_CYP1A2: Life Technologies and Expression Analysis (LTEA) Assay for Cytochrome P450 (CYP1A2) using HepaRG (AID 2283479)
In short: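 Differentiated human HepaRG cells in serum-free induction medium exposed 48 hours in duplicate to 8 half-log concentrations from 100 uM, 0.5% DMSO. CYP1A2 mRNA quantified by qRT-PCR, normalized to ACTB, GAPDH and POLR2A; bidirectional fitting versus DMSO.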

[12] = read-out: cysteine-aspartic acid protease (CASP8), CASP8 (gene 841); assay: LTEA_HepaRG_CASP8: Life Technologies and Expression Analysis (LTEA) Assay for cysteine-aspartic acid protease (CASP8) using HepaRG (AID 2283480)
In short: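 qRT-PCR readout of CASP8 mRNA, normalized to three housekeeping genes, after 48 h chemical exposure of HepaRG cells; 8-point half-log series, top 100 uM, 0.5% DMSO vehicle. Bidirectional curve fitting against DMSO baseline.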

[13] = read-out: Cytochrome P450 (CYP2B6), CYP2B6 (gene 1555); assay: LTEA_HepaRG_CYP2B6: Life Technologies and Expression Analysis (LTEA) Assay for Cytochrome P450 (CYP2B6) using HepaRG (AID 2283481)
In short: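 Differentiated human HepaRG cells in serum-free induction medium, dosed in duplicate for 48 h over 8 half-log concentrations topping at 100 uM (0.5% DMSO). CYP2B6 mRNA measured by TaqMan qRT-PCR, normalized to ACTB, GAPDH, POLR2A; bidirectional fit versus DMSO.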

[14] = read-out: Cytochrome P450 2C19 (Homo sapiens) (UniProt P33261); assay: LTEA_HepaRG_CYP2C19: Life Technologies and Expression Analysis (LTEA) Assay for CYP2C19 using HepaRG (AID 2283482)
In short: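 Differentiated HepaRG cells in serum-free induction medium exposed 48 h in duplicate, 8 concentrations from 100 uM by half-log steps in 0.5% DMSO. CYP2C19 mRNA measured by TaqMan qRT-PCR, normalized to ACTB, GAPDH, POLR2A. Bidirectional fit versus DMSO.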

CYP2C8 (gene 1558) = assay: LTEA_HepaRG_CYP2C8: Life Technologies and Expression Analysis (LTEA) Assay for CYP2C8 using HepaRG (AID 2283483)
In short: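 HepaRG (human liver line), 48 h chemical exposure, 8-pt half-log series from 100 uM, 0.5% DMSO vehicle. Readout: CYP2C8 transcript by qRT-PCR, housekeeping-normalized. Bidirectional fit vs DMSO baseline.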

CYP2C9 (gene 1559) = assay: LTEA_HepaRG_CYP2C9: Life Technologies and Expression Analysis (LTEA) Assay for CYP2C9 using HepaRG (AID 2283484)
In short: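 HepaRG, 48 h dosing, 8-pt half-log series, top 100 uM, 0.5% DMSO vehicle. Read-out: CYP2C9 transcript by TaqMan qRT-PCR, housekeeping-normalized (ACTB/GAPDH/POLR2A). Gain or loss fitted vs DMSO baseline.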

CYP2E1 (gene 1571) = assay: LTEA_HepaRG_CYP2E1: Life Technologies and Expression Analysis (LTEA) Assay for CYP2E1 using HepaRG (AID 2283485)
In short: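 CYP2E1 transcript measured by Fluidigm qRT-PCR against three housekeeping genes in human HepaRG cells treated 48 h (top 100 uM, half-log steps, 0.5% DMSO vehicle). Gain or loss fitted relative to DMSO baseline.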

CYP4A11 (gene 1579) = assay: LTEA_HepaRG_CYP4A11: Life Technologies and Expression Analysis (LTEA) Assay for CYP4A11 using HepaRG (AID 2283486)
In short: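 Differentiated HepaRG cells, 48 h after plating, exposed in duplicate for 48 h to 8 half-log concentrations up to 100 uM in 0.5% DMSO in serum-free induction medium. CYP4A11 mRNA measured by TaqMan qRT-PCR, normalized to ACTB, GAPDH and POLR2A.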

[15] = read-out: Cytochrome P450 3A4 (Homo sapiens) (UniProt P08684); assay: LTEA_HepaRG_CYP3A4: Life Technologies and Expression Analysis (LTEA) Assay for CYP3A4 using HepaRG (AID 2283487)
In short: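 Differentiated HepaRG cells, plated 48 h, then dosed 48 h in serum-free induction medium with 0.5% DMSO, 8 half-log concentrations up to 100 uM, duplicate. CYP3A4 mRNA by qRT-PCR, normalized to ACTB/GAPDH/POLR2A; bidirectional fit versus DMSO.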

Measured: AC50

Sequence of Cytochrome P450 3A4 (Homo sapiens) (P08684 whole entry, looked up): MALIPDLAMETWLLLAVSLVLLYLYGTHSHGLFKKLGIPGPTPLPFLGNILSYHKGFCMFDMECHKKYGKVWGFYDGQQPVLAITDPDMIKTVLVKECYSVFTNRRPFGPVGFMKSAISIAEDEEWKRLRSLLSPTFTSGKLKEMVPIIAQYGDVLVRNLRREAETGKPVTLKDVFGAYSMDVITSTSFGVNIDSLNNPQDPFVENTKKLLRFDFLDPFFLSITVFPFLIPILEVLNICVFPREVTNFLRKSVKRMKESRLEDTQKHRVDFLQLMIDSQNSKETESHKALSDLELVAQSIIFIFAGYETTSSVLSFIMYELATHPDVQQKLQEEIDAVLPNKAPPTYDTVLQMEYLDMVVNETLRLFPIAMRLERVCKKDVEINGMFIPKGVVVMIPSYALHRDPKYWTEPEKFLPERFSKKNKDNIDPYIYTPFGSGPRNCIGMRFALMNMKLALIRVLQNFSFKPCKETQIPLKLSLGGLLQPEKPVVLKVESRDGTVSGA
Sequence of Apoptosis regulator Bcl-2 (Homo sapiens) (P10415 whole entry, looked up): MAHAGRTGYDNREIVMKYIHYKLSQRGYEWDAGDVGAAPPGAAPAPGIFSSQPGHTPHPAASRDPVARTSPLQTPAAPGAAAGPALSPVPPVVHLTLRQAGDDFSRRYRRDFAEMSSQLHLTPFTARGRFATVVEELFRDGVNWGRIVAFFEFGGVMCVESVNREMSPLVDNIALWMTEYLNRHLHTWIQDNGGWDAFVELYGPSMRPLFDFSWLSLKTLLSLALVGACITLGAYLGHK
Sequence of Cytochrome P450 2C19 (Homo sapiens) (P33261 whole entry, looked up): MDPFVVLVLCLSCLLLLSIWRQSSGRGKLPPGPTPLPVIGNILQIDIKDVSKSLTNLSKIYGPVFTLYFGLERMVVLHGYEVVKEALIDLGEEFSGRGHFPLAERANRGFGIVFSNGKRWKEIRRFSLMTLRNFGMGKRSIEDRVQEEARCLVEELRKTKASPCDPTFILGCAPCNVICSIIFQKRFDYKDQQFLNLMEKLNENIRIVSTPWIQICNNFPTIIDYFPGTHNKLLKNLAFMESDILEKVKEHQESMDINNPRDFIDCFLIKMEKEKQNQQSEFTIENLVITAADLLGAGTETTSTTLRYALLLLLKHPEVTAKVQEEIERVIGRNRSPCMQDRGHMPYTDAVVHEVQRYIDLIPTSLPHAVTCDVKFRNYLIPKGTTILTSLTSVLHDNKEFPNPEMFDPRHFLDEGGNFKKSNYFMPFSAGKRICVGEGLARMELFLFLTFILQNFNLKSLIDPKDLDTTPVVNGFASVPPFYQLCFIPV

CC(C)(c1ccccc1)c1ccc(O)c(C(C)(C)c2ccccc2)c1
active: [1] 50 µM | [6] 68.7 µM | [7] 50 µM | [8] 81.6 µM | [13] 11.9 µM | [14] 83.2 µM | CYP2C8 (gene 1558) 85 µM | CYP2C9 (gene 1559) 85.4 µM | CYP2E1 (gene 1571) 62.4 µM | CYP4A11 (gene 1579) 73.4 µM | [15] 12.3 µM
inactive: [2] | [3] | [4] | [5] | [9] | Caspase-3 (Homo sapiens) | [10] | [11] | [12]

CC(C)(C)CC(C)(C)c1ccc(O)cc1
active: [7] 50 µM | [9] 82.8 µM | [13] 3.33 µM | CYP2E1 (gene 1571) 26.5 µM | CYP4A11 (gene 1579) 72.3 µM
inactive: all other assays above

CCCCCCCCc1ccc(O)cc1
active: CYP4A11 (gene 1579) 65.8 µM
inactive: all other assays above

C[C@@H]1C[C@@H]([C@H](O)CC2CC(=O)NC(=O)C2)C(=O)[C@@H](C)C1
active: [1] 50 µM | [2] 73.8 µM | [4] 9.92 µM | [5] 81.2 µM | [6] 15.5 µM | [7] 26 µM | [9] 50 µM | Caspase-3 (Homo sapiens) 12.3 µM | [12] 79.9 µM
inactive: [8]

CC(=O)[O][Hg][c]1ccccc1
active: [1] 15.2 µM | [2] 0.646 µM | [3] 12.7 µM | [4] 0.552 µM | [5] 31.5 µM | [6] 5 µM | [7] 4.21 µM | Caspase-3 (Homo sapiens) 23.1 µM | [11] 5 µM | [12] 26.6 µM | [13] 6.12 µM | [14] 5 µM | CYP2C8 (gene 1558) 5 µM | CYP2C9 (gene 1559) 0.862 µM | CYP2E1 (gene 1571) 13.2 µM | [15] 3.76 µM
inactive: [8] | [9] | [10] | CYP4A11 (gene 1579)

CCN1CCC2(CC1)COc1cc3c(cc12)N(C(=O)c1ccc(-c2ccc(-c4nnc(C)o4)cc2C)cc1)CC3
active: [1] 30.2 µM | [5] 21.3 µM | [7] 24.6 µM | [12] 21.8 µM | [13] 28.3 µM | [14] 21.9 µM | CYP2C9 (gene 1559) 21.4 µM | CYP2E1 (gene 1571) 17.7 µM | CYP4A11 (gene 1579) 46.8 µM | [15] 28 µM
inactive: [2] | [3] | [4] | [6] | [8] | [9] | Caspase-3 (Homo sapiens) | [10] | [11] | CYP2C8 (gene 1558)

ClCC(Cl)CCl
active: [4] 9.92 µM | [7] 77.6 µM | [9] 84.3 µM | [13] 17.7 µM
inactive: all other assays above

O=C(O)C(F)(F)C(F)(F)C(F)(F)C(F)(F)C(F)(F)C(F)(F)C(F)(F)C(F)(F)C(F)(F)C(F)(F)F
active: [11] 41.6 µM | [13] 47.8 µM | CYP2C9 (gene 1559) 47.8 µM | CYP2E1 (gene 1571) 57 µM | CYP4A11 (gene 1579) 21.5 µM
inactive: all other assays above
